In the library only some 22% were active in any assay of this set; here they are far more common.
CYP2C9 act: human CYP2C9 activators, primary screen, biochemical, luminescence | Cytochrome P450 2C9 (Homo sapiens), P11712 | recombinant CYP2C9, luciferin-H conversion; stronger effect = higher value; factor 1 = untreated enzyme, 0 = blocked | activation factor at 5 µM | 96,000 tested, 1.4% active;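 active = activation factor of 2 or more for CYP2C9 at a 5 µM dose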;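 note: 0 = sulfaphenazole-blocked wells and 1 = vehicle-only wells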
CYP2C19 act: human CYP2C19 activators, primary screen, biochemical, luminescence; AID 1025, 2008; 96,000 tested, under 10 active; recombinant CYP2C19, luciferin-H EGE luminescence; stronger effect = higher value; 0 = fully inhibited enzyme, 1 = untreated enzyme; Cytochrome P450 2C19 (Homo sapiens), P33261; activation factor at 5 µM;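 active = activation factor of at least 2 at 5 µM in the primary screen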;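 note: 0 = wells with 2.5 mM tranylcypromine and 1 = vehicle-only wells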
Target sequence (P33261 whole entry, looked up): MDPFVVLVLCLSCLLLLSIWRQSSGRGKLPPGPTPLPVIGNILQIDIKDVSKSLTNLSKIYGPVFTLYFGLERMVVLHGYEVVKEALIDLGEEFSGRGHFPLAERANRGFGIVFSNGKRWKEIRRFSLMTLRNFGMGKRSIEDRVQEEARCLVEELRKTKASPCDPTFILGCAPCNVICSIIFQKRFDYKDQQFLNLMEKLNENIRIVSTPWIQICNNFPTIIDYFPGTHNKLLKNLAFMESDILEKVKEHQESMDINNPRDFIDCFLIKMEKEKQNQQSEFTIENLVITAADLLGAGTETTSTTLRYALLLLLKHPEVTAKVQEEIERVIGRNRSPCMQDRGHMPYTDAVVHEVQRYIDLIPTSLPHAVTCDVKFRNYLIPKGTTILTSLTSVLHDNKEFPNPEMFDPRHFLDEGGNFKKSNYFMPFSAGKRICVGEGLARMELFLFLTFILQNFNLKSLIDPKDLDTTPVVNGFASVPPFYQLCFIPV
CYP2C9 inh: blockers of cytochrome P450 2C9 activity – biochemical, luminescence, ADME assay, primary screen. P11712. CYP2C9 Supersomes, luciferin-H conversion. inhibition, % at 5 µM. 96,000 tested, 20% active. AID 777, 2007;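 active = blocking of liver enzyme CYP2C9 beyond about 50% at 5 µM, limit read from the data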
F-actin modifier: modifiers of F-actin cytoskeleton organization, primary screen, imaging, HUVEC, phalloidin staining, high-content imaging. 91,000 tested, 0.18% active. HUVEC TNFa F-actin phalloidin imaging. inhibition, % at 2 µM. AID 836, 2007;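 active = inhibition above the batch mean plus 3 SD and confirmed as a hit by visual image inspection, cut at about 30% in these data, passing the limit was not always enough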
CYP2C19 inhib: blockers of cytochrome P450 2C19 activity – biochemical, luminescence, ADME assay, primary screen | P33261 | CYP2C19 Supersomes, luciferin-H EGE luminescence, 30 min | inhibition, % at 5 µM | 96,000 tested, 21% active | AID 778, 2007;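 active = CYP2C19 inhibition above a set limit at 5 µM in the primary screen, cut at about 50% in these data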;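 note: plate controls were negative control wells for no effect and 2.5 mM tranylcypromine positive control for full effect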
E-sel TNF inh: E-selectin induction blockers in HUVEC – imaging, immunofluorescence, high content, primary screen | inhibition, % at 2 µM | HUVEC TNFa-induced E-selectin immunofluorescence | 120,000 tested, 0.71% active;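 active = inhibition above the batch mean plus 3 SD, and confirmed as a hit on visual image review, cut at about 43% in these data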;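 note: 0% = TNF-stimulated DMSO wells and 100% = unstimulated control wells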
An asterisk follows results filed as active; ? = inconclusive; · = not tested or not shown.

SMILES	CYP2C9 act	CYP2C19 act	CYP2C9 inh	F-actin modifier	CYP2C19 inhib	E-sel TNF inh
O=C(NCc1ccc2c(c1)OCO2)c1cccc([N+](=O)[O-])c1	0.8	0.1	25	57	89*	-46
CN(C)c1ccc(NC(=O)c2sc(SCC(=O)Nc3nccs3)nc2N)cc1	0.7	0.7	33	28	30	·
Cc1ccc(CNC(=O)CSc2nc(N3CCCCC3)nc(N3CCCCC3)n2)cc1	0.9	0.3	11	8	71*	-21
O=C(Nc1ccccn1)Nc1cccs1	1	0.9	4	-1	8	·
O=C(Nc1ccc(Br)cn1)C1CCCN1S(=O)(=O)c1ccccc1 (stereo not given)	0.2	0.5	77*	-8	52*	-27
COc1ccc2nc(NCCNC(=S)NCCCN3CCOCC3)c(C#N)cc2c1	·	·	·	·	·	11
COc1ccccc1NC(=O)C(=O)N/N=C/c1cccs1	·	·	·	·	·	-9
COc1ccc(-c2csc(Nc3ncccc3C)n2)cc1OC	0.8	0.9	22	-22	7	27
CC(C)O/C(=N\S(=O)(=O)c1ccc(Cl)cc1)c1ccccc1	0	0	95*	-2	95*	7
c1ccc(-n2nc3c(ccc4cnnc43)[nH]2)cc1	0.4	0.7	60*	11	32	-9
COc1ccc(C(=O)n2c(-c3ccco3)nc3ccccc32)cc1	0.4	0.5	61*	-39	54*	·
c1csc(-c2cn3ccc4ccccc4c3n2)c1	·	·	·	·	·	-21
O=C(NCc1cccs1)c1cccc(N2CCCC2=O)c1	0.5	0.4	54*	14	57*	12
CCCCCNC(=O)N[C@H](C(=O)O)C(C)C	·	·	·	·	·	-7
CCCC(=O)Nc1sc(C(=O)OC)c(C)c1C(N)=O	0.9	1	9	25	-1	10
CCOC(=O)c1ccc2[nH]c3ccccc3c2c1	·	·	·	·	·	6
Cc1ccc(OS(=O)(=O)c2ccccc2)c(/C=N/N=C2\NC(=O)C(C)S2)c1 (stereo not given)	·	·	·	8	·	-6
CC1CN(C(=O)CN2C(=O)NC3(CCCCCC3)C2=O)CC(C)O1 (stereo not given)	1.1	1.1	-8	14	-5	4
O=S(=O)(Cc1ccccc1)N1CCC(N2CCN(c3ccccc3)CC2)CC1	1.1	1	-11	·	4	-68
CCNc1nc(NC(C)C)nc(N(C#N)Cc2ccccc2)n1	0.9	0.8	8	-11	24	-14
O=S(=O)(NCc1ccccn1)c1ccc2c(c1)OCCO2	1.4	0.2	-42	20	83*	-26
COc1ccccc1CNC(=O)c1ccc(NS(C)(=O)=O)cc1	2*	1.2	-96	6	-16	1
Cc1sc2nc(CN(Cc3cccs3)C(=O)NC3CCCCC3)[nH]c(=O)c2c1C	0	0	96*	-4	97*	47
Fc1ccc(-c2nnc(SCc3cccnc3)o2)cc1	·	·	·	·	·	16
COc1ccc(C(=O)NC(=S)NCc2ccc(-c3nc4ccccc4o3)cc2)cc1OC	1.6	0.8	-60	-6	19	8
SMILES	CYP2C9 act	CYP2C19 act	CYP2C9 inh	F-actin modifier	CYP2C19 inhib	E-sel TNF inh
CCOC(=O)C1CCCN(S(=O)(=O)c2ccc(Br)s2)C1 (stereo not given)	0.7	0.2	26	-14	83*	-15
Cn1c(NC(=O)c2cccs2)c(-c2cccs2)c(=O)c2ccccc21	0.3	1	67*	3	4	·
C/C=C(\C)CN1CCN(c2cc(C)ccc2C)CC1	0.5	0.2	55*	-3	82*	·
COc1cccc(SCc2noc(C(=O)NCC3CCCO3)c2C(=O)O)c1 (stereo not given)	·	·	·	-10	·	-4
COc1ccc(C2C(C(=O)N3CCCCC3)CCC(=O)N2c2cc(OC)c(OC)c(OC)c2)cc1 (stereo not given)	·	·	·	-11	·	3
CCCS(=O)(=O)N1CCC(C(=O)NCC2CCCO2)CC1 (stereo not given)	1	1	-4	2	-4	·
Cc1cc(C)nc(SCc2nnc(SCC(=O)NCc3ccco3)n2-c2ccccc2)n1	0.4	0.6	60*	-3	44	-7
O=C(Nc1ccc(S(=O)(=O)NC2=NCCCCC2)cc1)c1ccc(=O)[nH]c1	·	·	·	·	·	-15
CCOc1ccc(NC(=O)C2CCC(N3C(=O)C4CC=CCC4C3=O)CC2)cc1 (stereo not given)	0.5	0.5	52*	13	52*	?
COc1ccc(OC)c(S(=O)(=O)N2CCC(C(=O)Nc3ccccc3)CC2)c1	·	·	·	·	·	-45
CN=C(Nc1cc(C)nn1-c1ccccc1)c1ccc(F)cc1	0.5	0.1	45	17	92*	-5
Cc1ccc(C(=O)N2CCN(c3ccc(C(F)(F)F)cn3)CC2)c(C)c1	0.8	0.4	19	-4	64*	-27
O=C(c1ccco1)N1CCN(C(c2ccccc2F)c2nnnn2CC2CCCO2)CC1 (stereo not given)	0.3	0.8	71*	-18	24	-3
COc1ccc(/C=C2\CCn3c2nc2cc(C(=O)O)ccc2c3=O)cc1O	·	·	·	·	·	-16
O=C1CSC(c2cn(-c3ccccc3)nc2-c2cc3ccccc3o2)N1Cc1ccccc1 (stereo not given)	0.1	0.5	89*	·	54*	-10
COc1ccccc1NS(=O)(=O)c1ccc(O)cc1	2.3*	0.1	-126	-6	86*	8
CC/C(=C\C(=O)c1ccncc1)Nc1ccc(Br)cc1	0.1	0	89*	14	99*	2
O=C(Oc1nsnc1N1CCOCC1)N1CCCC1	·	·	·	13	·	32
Cc1cc(N2CCCCC2)n2ncc(-c3ccc(Cl)cc3)c2n1	0.4	0.7	57*	-7	29	·
Cc1cc(C)n(C(=O)C(C(=O)c2ccccc2)C(C)C)n1 (stereo not given)	·	·	·	·	·	4
Cc1cc(C(F)(F)F)nn1CC(=O)NNC(=S)NCC(C)C	1	0.7	0	-2	32	4
C=C(C)C1CC=C(C)/C(=N/NC(=O)c2ccc(NC(=O)c3cccc(C)c3)cc2)C1 (stereo not given)	0.4	0.4	62*	·	59*	-19
